Structures are written as SMILES. Inconclusive results are not listed. A call without a number means that no potency is given here. Activity calls are given as the source filed them. The call rests on the fitted dose curve; in most records, active means well fitted cell-killing curve with a large enough effect; inconclusive means small, poorly fitted or top-dose-only effect, or effect the other way; inactive means no such curve, though single readings can be large or run the other way.

This is an account of results in PubChem BioAssay (NCATS).
Potency means the concentration at half of the fitted maximal effect.

A short description of this assay: Quantitative High-Throughput drug screen in 47 multiple myeloma cell lines against the NCATS MIPE library collection: H1112_PLB cell viability assay (AID 1918967; further: nearly all actives have a fitted effect of over 30% in size). The note with it: H1112 myeloma cells viability, ATP luminescence, 48 h; series mostly up to 45.8 µM. An outline of the steps:
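CellTiter-Glo ATP luminescence gave viability after 48 h compound treatment at 37C of 500 multiple myeloma cells per well. Normalisation used DMSO-only wells as 100% and media-only wells as 0% viability; primary qHTS of approved and investigational drugs.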
Turning to `COC[C@@H](c1ccc(C(F)(F)F)cc1)N1CCN(C2(C)CCN(C(=O)c3c(C)ncnc3C)CC2)C[C@H]1C`, the Potency was 13.2 µM (active). On to `CC(C)(C)COc1ccc(-n2cc(C(=O)O)cn2)cc1C#N`, for which the Potency entry is “inactive”. Then `O=C(Nc1cc(Cl)cc2c1[nH]c1cnccc12)c1cccnc1`, with 1.48 µM (active). `OC[C@H]1O[C@@H](n2cnc3c2NC=NC[C@@H]3O)C[C@H]1O`: the Potency was 18.7 µM (active). On to `Cc1cnc(C(=O)O)c[n+]1[O-]`, for which the Potency result is “inactive”. As for `CC(=Cc1ccccc1)C=C1SC(=S)N(CC(=O)O)C1=O`, the Potency result was “inactive”. With `Nc1ncnc2c1ncn2[C@@H]1O[C@H](CO)C[C@@H]1O`, the Potency result is “inactive”. Consider `O=c1c(-c2ccc(O)cc2)coc2cc(O)ccc12`, for which the Potency result is “inactive”. For the compound `O=C(NCc1ccncc1)C12C[C@H]3C[C@@H](C1)CC(c1ccc(Cl)cc1)(C3)C2`, the Potency is 13.2 µM (active). In the case of `Nc1ncnc2c1ncn2[C@@H]1O[C@@H](CO)[C@H](O)[C@H]1O`, the Potency entry is “inactive”. Regarding `CNC1CCC(N(Cc2cccc(-c3ccncc3)c2)C(=O)c2sc3c(F)ccc(F)c3c2Cl)CC1` (centres undefined), the Potency is 18.7 µM (active). As for `NC1=N[C@@]2(c3cc(NC(=O)c4ccc(F)cn4)ccc3F)COC[C@@H]2CS1`, the Potency was 10.5 µM (active). With `CC[C@H]1OC(=O)[C@H](C)C(=O)[C@H](C)[C@@H](O[C@H]2O[C@H](C)C[C@H](N(C)C)[C@@H]2O)[C@](C)(OC)C[C@@H](C)C(=O)[C@H](C)[C@H]2N(CCCCn3cnc(-c4cccnc4)c3)C(=O)O[C@]12C`, the Potency was 13.2 µM (active). For `CCOC(=O)O[C@]1(C(=O)OCCl)CC[C@@H]2[C@H]3CCC4=CC(=O)C=C[C@]4(C)[C@@H]3[C@@H](O)C[C@@]21C`, the Potency result was “inactive”.
